Results from PubChem BioAssay (NCATS).
Results filed as inconclusive are left out. Activity calls are given as the source filed them. Unless noted, calls follow the shape of the dose curve; as a rule, active = well fitted curve in the direction sought with a large enough effect; inconclusive = small, poorly fitted or top-dose-only effect, or another doubt; inactive = no such curve, though single readings can be large; an effect the other way counts as inactive or inconclusive.

Legend:
[1] = qHTS assay for measurement of the activity of small molecule inhibitors on Zika virus induced Caspase-3 activity in human iPSC derived neural progenitor cells (hNPCs) (AID 1224857); also: nearly all actives have a fitted effect of over 65% in size
In short: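 Values are percent inhibition of virus-induced caspase-3/7 signal, scaled between uninfected cells and ZIKV-infected cells. Infection used 2 FFU/cell for 6 h after 1 h compound exposure.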

[2] = qHTS assay for measurement of the activity of small molecule inhibitors on Zika virus induced Caspase-3 activity in human astrocytoma cells (AID 1224859)
In short: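 Compound added 1 h pre-infection; ZIKV 2 FFU/cell on SNB-19 cells, 6 h, 37 C/5% CO2. Caspase-Glo 3/7 luminescence; values as % inhibition of ZIKV-induced caspase activity.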

[3] = qHTS of pediatric cancer cell lines to identify multiple opportunities for drug repurposing: Primary screen for TC32 cells (AID 1347089); also: nearly all actives have a fitted effect of over 60% in size; also: potency is read from the fitted curve at half-maximal effect
In short: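 TC32 cells, 500-1,000/well in growth medium, compound-treated 48 h at 37 °C; viability from CellTiter-Glo luminescence. Primary screen: MIPE 11-point (0.78 nM–46 µM final), NPC 8-point (0.59 nM–46 µM final); confirmatory at 11-point dilutions.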

[4] = qHTS of pediatric cancer cell lines to identify multiple opportunities for drug repurposing: Primary screen for DAOY cells (AID 1347090); also: nearly all actives have a fitted effect of over 55% in size; also: potency is read from the fitted curve at half-maximal effect
In short: (§1)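 Eight- or eleven-point concentration series, 48 h treatment at 37 degrees C in growth media; readout CellTiter-Glo luminescence. Potency and efficacy were taken from the concentration-response curves.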

[5] = qHTS of pediatric cancer cell lines to identify multiple opportunities for drug repurposing: Primary screen for SJ-GBM2 cells (AID 1347091); also: potency is read from the fitted curve at half-maximal effect
In short: as §1

[6] = qHTS of pediatric cancer cell lines to identify multiple opportunities for drug repurposing: Primary screen for A673 cells (AID 1347092); also: nearly all actives have a fitted effect of over 45% in size; also: potency is read from the fitted curve at half-maximal effect
In short: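 A673 cells (500-1,000 cells/well) were treated 48 hours at 37 degrees C with compounds at 11-point (0.78 nM to 46 µM) or 8-point (0.59 nM to 46 µM) dilutions. Viability read by CellTiter-Glo luminescence; concentration-response curves fitted.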

[7] = qHTS of pediatric cancer cell lines to identify multiple opportunities for drug repurposing: Primary screen for BT-37 cells (AID 1347094); also: potency is read from the fitted curve at half-maximal effect
In short: (§2)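 Plated cells (500-1,000 per well, growth media) were allowed to settle for 5 hours, treated with compound dilutions for 48 hours, then lysed with CellTiter-Glo for 15 min at room temperature before luminescence reading.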

[8] = qHTS of pediatric cancer cell lines to identify multiple opportunities for drug repurposing: Primary screen for NB-EBc1 cells (AID 1347095); also: potency is read from the fitted curve at half-maximal effect
In short: as §2

[9] = qHTS of pediatric cancer cell lines to identify multiple opportunities for drug repurposing: Primary screen for U-2 OS cells (AID 1347096); also: nearly all actives have a fitted effect of over 50% in size
In short: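 Cells (500-1,000/well) in growth media were settled 5 h at 37 degrees C, then given compounds for 48 h. Viability was read as CellTiter-Glo luminescence. Primary runs used MIPE at 11 points (0.78 nM-46 µM) and NPC at 8 points (0.59 nM-46 µM); follow-ups used 11 points.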

[10] = qHTS of pediatric cancer cell lines to identify multiple opportunities for drug repurposing: Primary screen for Saos-2 cells (AID 1347097); also: nearly all actives have a fitted effect of over 40% in size; also: potency is read from the fitted curve at half-maximal effect
In short: as §2

[11] = qHTS of pediatric cancer cell lines to identify multiple opportunities for drug repurposing: Primary screen for SK-N-MC cells (AID 1347093); also: potency is read from the fitted curve at half-maximal effect
In short: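 Metabolically active cells were quantified by ATP-dependent luminescence (CellTiter-Glo, 15 min at room temperature) following 48 h treatment. Cells had been plated at 500-1,000 per well and settled for 5 h beforehand.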

[12] = P-glycoprotein substrates identified in KB-3-1 adenocarcinoma cell line, qHTS therapeutic library screen (AID 1346986); also: nearly all actives have a fitted effect of over 60% in size
In short: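 KB-3-1 parental cells and P-gp-overexpressing KB-8-5-11 (colchicine omitted during assay) plated at 500 cells/well, dosed in dose-response, incubated 72 h at 37 degree C. CellTiter-Glo luminescence read; KB-8-5-11 also tested with tariquidar.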

[13] = P-glycoprotein substrates identified in KB-8-5-11 adenocarcinoma cell line, qHTS therapeutic library screen (AID 1346987); also: series mostly up to about 44 µM; nearly all actives have a fitted effect of over 65% in size
In short: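 P-gp-mediated resistance screen: KB-8-5-11 cells treated 72 h with compounds in dose-response. CellTiter-Glo viability.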

[14] = Natriuretic polypeptide receptor (hNpr1) antagonism - Pilot counterscreen GloSensor control cell line (AID 1347045; calls by dose curve; also: series mostly up to about 38 µM)
In short: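 This counterscreen uses HEK293 cells expressing the GIP/pGS-40F cGMP biosensor. Compound-treated cells are challenged with 50 uM sodium nitroprusside, and the luciferase signal is compared before and after stimulation.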

[15] = molecular target: Atrial natriuretic peptide receptor 1 (Homo sapiens) (UniProt P16066); experiment: Natriuretic polypeptide receptor (hNpr1) antagonism - Pilot screen (AID 1347049; calls by dose curve;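 also: agonist-evoked cGMP luminescence read 20 min after hNppA addition; series mostly up to about 58 µM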)
Sequence of Atrial natriuretic peptide receptor 1 (Homo sapiens) (P16066 whole entry, looked up): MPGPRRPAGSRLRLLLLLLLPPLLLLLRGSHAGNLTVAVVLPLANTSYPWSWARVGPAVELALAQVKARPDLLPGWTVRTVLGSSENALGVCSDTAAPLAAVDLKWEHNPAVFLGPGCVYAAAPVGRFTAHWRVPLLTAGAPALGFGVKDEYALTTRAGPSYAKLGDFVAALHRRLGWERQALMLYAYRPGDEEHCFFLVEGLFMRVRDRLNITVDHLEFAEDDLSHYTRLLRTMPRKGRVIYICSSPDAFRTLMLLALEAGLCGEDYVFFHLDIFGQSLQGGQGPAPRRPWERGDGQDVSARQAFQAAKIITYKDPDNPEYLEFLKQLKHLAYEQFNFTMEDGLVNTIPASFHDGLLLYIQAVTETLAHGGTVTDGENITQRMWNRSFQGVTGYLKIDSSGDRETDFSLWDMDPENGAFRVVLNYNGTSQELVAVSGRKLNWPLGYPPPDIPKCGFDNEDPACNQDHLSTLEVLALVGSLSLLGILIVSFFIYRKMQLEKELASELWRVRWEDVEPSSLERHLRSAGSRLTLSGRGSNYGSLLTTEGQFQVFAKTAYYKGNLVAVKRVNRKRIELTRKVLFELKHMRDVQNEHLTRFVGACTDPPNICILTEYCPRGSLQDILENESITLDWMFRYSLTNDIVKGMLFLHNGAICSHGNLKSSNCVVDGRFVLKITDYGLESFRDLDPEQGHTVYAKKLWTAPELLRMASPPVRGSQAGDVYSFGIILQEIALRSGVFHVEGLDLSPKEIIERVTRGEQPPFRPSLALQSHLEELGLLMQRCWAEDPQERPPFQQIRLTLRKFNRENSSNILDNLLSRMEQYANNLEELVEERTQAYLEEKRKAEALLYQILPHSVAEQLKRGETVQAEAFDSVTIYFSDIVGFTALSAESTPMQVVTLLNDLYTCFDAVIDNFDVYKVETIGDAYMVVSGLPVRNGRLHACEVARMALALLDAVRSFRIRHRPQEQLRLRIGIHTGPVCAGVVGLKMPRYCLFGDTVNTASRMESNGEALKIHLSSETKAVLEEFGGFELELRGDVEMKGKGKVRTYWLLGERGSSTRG
In short: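 HEK293 cells co-expressing hNpr1 and the GloSensor pGS-40F cGMP luciferase sensor were preloaded with 2% GloSensor reagent for 2 h. Compounds were added for 30 min at room temperature, then cells were stimulated with 0.1 nM hNppA for 20 min before luminescence readout.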

[16] = molecular target: Atrial natriuretic peptide receptor 2 (Homo sapiens) (UniProt P20594); experiment: Natriuretic polypeptide receptor (hNpr2) antagonism - Pilot subtype selectivity assay (AID 1347050; calls by dose curve)
Sequence of Atrial natriuretic peptide receptor 2 (Homo sapiens) (P20594 whole entry, looked up): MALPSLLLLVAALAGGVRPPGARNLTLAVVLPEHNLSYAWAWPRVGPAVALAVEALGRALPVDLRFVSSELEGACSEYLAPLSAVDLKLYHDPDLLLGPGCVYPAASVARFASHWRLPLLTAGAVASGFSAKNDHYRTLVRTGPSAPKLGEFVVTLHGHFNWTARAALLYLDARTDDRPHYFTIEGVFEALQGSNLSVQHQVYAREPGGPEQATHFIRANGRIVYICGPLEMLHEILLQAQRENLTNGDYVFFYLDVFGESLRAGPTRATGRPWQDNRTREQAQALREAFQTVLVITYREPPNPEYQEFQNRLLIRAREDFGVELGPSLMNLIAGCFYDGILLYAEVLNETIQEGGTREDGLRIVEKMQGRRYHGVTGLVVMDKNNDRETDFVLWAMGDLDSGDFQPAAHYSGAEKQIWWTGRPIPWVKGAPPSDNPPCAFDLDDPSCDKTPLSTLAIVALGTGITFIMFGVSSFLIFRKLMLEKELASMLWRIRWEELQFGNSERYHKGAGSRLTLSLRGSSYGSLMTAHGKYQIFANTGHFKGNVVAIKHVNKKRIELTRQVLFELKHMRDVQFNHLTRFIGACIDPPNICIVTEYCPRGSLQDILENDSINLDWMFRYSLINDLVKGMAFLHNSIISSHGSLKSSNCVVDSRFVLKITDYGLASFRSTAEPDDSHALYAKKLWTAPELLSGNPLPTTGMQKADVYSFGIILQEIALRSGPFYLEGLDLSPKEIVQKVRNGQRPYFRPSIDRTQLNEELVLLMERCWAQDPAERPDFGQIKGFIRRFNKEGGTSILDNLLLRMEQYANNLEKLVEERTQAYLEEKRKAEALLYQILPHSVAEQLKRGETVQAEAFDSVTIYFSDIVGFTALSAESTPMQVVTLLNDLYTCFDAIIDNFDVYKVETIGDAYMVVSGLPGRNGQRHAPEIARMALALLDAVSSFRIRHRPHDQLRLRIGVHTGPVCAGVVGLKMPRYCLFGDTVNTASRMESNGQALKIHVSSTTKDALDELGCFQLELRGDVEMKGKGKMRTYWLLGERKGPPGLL
In short: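 cGMP-sensor HEK293/hNpr2 cells; 2% GloSensor reagent 2 h RT; compounds 30 min; baseline luminescence read; 1 nM hNppC agonist 20 min RT; final luminescence read by CCD camera. Antagonism = reduced post-agonist signal.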

[17] = NS1 protein of Zika virus - qHTS assay to identify small molecule inhibitors in human HEK 293 cells (AID 1347053); also: series mostly up to about 46 µM; nearly all actives have a fitted effect of over 55% in size
In short: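 Inhibition of NS1 expression was scored in HEK 293 cells given compound 1 h ahead of MR766 virus (MOI = 0.5). Following 24 h at 37 C, two anti-NS1 antibodies generated a TR-FRET signal, scaled between uninfected and infected controls.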

[18] = molecular target: T1, Tyrosine-protein phosphatase non-receptor type substrate 1 (Homo sapiens) + Leukocyte surface antigen CD47 (Homo sapiens) (UniProt P78324+Q08722); experiment: CD47-SIRPalpha protein protein interaction - LANCE assay qHTS validation (AID 1347057; active = well fitted curve in the direction sought with a large enough effect in the signal ratio, with a control signal flat, not every such curve was filed as active; the % refers to the signal ratio; also: series mostly up to about 38 µM)
T1 sequence (P78324 whole entry, looked up): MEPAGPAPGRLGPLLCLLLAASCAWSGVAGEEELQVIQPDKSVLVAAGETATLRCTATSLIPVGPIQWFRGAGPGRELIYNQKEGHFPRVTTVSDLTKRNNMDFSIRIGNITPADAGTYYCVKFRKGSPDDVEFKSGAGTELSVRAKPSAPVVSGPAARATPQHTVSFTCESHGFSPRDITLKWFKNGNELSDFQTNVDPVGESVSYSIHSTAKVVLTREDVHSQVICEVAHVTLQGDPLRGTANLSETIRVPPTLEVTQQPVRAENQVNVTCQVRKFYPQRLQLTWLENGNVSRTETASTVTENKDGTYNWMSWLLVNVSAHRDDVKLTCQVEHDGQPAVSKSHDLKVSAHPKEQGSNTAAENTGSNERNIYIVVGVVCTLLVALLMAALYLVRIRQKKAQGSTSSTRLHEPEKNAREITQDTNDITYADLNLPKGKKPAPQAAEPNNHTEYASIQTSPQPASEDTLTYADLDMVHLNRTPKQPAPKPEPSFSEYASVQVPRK
T1 sequence (Q08722 whole entry, looked up): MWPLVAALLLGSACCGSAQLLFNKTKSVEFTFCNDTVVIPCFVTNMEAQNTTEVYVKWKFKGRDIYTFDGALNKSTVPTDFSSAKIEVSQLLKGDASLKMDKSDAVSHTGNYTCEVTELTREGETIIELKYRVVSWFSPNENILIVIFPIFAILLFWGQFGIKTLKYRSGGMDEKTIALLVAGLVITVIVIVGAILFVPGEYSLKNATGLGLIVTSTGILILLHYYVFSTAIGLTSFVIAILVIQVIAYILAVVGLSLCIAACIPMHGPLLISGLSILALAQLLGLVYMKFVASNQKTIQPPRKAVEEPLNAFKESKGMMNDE
In short: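 First, His-tagged CD47 and Eu-labelled anti-His antibody met the compound for 30 min; next, site-specifically biotinylated SIRPalpha was added for 30 min; finally streptavidin-APC was added before reading the TR-FRET ratio.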

[19] = molecular target: T1, Tyrosine-protein phosphatase non-receptor type substrate 1 (Homo sapiens) + Leukocyte surface antigen CD47 (Homo sapiens); experiment: CD47-SIRPalpha protein protein interaction - Alpha assay qHTS validation (AID 1347059);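 also: bead proximity luminescence from CD47 binding SIRPalpha after compound preincubation with SIRPalpha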
In short: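 Soluble extracellular domains: Avi-tag biotinylated SIRPalpha (25 nM) preincubated 30 min RT with compound, then 6His-CD47 (12.5 nM) 30 min; Ni-NTA acceptor and streptavidin donor beads (10 ug/mL) 30 min, AlphaScreen read. PBS pH 7.4, 0.05% IGEPAL.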

Measured: Potency

O=c1[nH]c2ccccc2c(=O)n1CCCl
inactive: [1] | [2] | [3] | [4] | [5] | [6] | [7] | [8] | [9] | [10]

CC(=O)c1cc2ccccc2s1
inactive: [1] | [2] | [3] | [4] | [5] | [6] | [11] | [7] | [8] | [9]

Nc1ncnc2n[nH]c(Nc3ccc(F)cc3)c12
inactive: [1] | [12] | [13] | [14] | [15] | [16] | [17] | [18] | [19]

CCCCCCOC(=O)NC(=N)c1ccc(NCc2nc3cc(C(=O)N(CCC(=O)OCC)c4ccccn4)ccc3n2C)cc1
active: [5] 21.1 µM
inactive: [1] | [2] | [17] | [4] | [9]

CCCCCCCCCCCCCC[N+](C)(C)C
active: [4] 10.6 µM | [5] 11.9 µM | [6] 2.11 µM | [11] 3.35 µM | [8] 21.1 µM | [10] 16.8 µM
inactive: [1] | [2]

O=C(CCCl)NCc1ccccc1
inactive: [1] | [2] | [4] | [5] | [6] | [11] | [7] | [8] | [9] | [10]

CC(Oc1c(Cl)cccc1Cl)C1=NCCN1 (configuration not stated)
not listed: [12] | [13] | [14] | [15] | [16] | [17] | [18] | [19]
inactive: all other assays above

Cc1c(N)cccc1C(F)(F)F
not listed: [12] | [13] | [14] | [15] | [16] | [17] | [18] | [19]
inactive: all other assays above

CC(C)(C)C1CCC(CC2=C(O)c3ccccc3C(=O)C2=O)CC1 (configuration not stated)
inactive: [1] | [2] | [3] | [9]
active: [4] 3.35 µM

CN1CCC(N(Cc2cccs2)c2ccccc2)CC1
active: [11] 26.6 µM | [10] 21.1 µM
inactive: [1] | [2] | [3] | [8] | [9]

O=c1[nH]sc2cc(Cl)ccc12
active: [6] 0.001 µM | [11] 0.001 µM | [8] 0.001 µM
inactive: [1] | [2] | [17]

COc1ccc([C@@H]2Sc3ccccc3NC(=O)[C@@H]2O)cc1
inactive: [1] | [2] | [17] | [9]
active: [5] 7.5 µM

CC[C@@H]([C@H](C)O)n1ncn(-c2ccc(N3CCN(c4ccc(OC[C@@H]5CO[C@@](Cn6cncn6)(c6ccc(F)cc6F)C5)cc4)CC3)cc2)c1=O
inactive: [1] | [2]
active: [5] 18.8 µM | [11] 11.9 µM | [8] 21.1 µM

O=C1NC(c2ccccc2)(c2ccccc2)C(=O)N1COP(=O)(O)O
inactive: [1] | [2] | [4] | [5] | [6] | [11] | [7] | [8] | [9] | [10]

CC(=O)OC[C@H]1O[C@@H](OC(C)=O)[C@H](OC(C)=O)[C@@H]1OC(C)=O
not listed: [12] | [13] | [14] | [15] | [16] | [17] | [18] | [19]
inactive: all other assays above

CCN(CC)CCOc1ccc(/C(=C(\Cl)c2ccccc2)c2ccccc2)cc1
inactive: [1] | [2]
active: [5] 18.8 µM | [6] 21.1 µM | [10] 26.6 µM

CCOC(=O)C1=C(C)NC(C)=C(C(=O)OCC)C1c1ccccc1/C=C/C(=O)OC(C)(C)C
inactive: [1] | [2] | [3]

Cc1nc(N)nc(N)c1-c1ccc(Cl)c(Cl)c1
inactive: [1] | [2]
active: [3] 0.47 µM | [4] 0.841 µM | [5] 0.299 µM | [6] 1.06 µM | [11] 0.0335 µM | [7] 0.55 µM

C/C=C(/C(=C/C)c1ccc(OC(C)=O)cc1)c1ccc(OC(C)=O)cc1
active: [11] 5.31 µM
inactive: [1] | [2] | [17] | [7] | [9]

O=C(CCCl)NCCc1ccccc1
not listed: [12] | [13] | [14] | [15] | [16] | [17] | [18] | [19]
inactive: all other assays above
